Experimental data published in the supplement of paper PMC4206461.

What follows are compounds tested on Pseudomonas aeruginosa PA14 wild type (assay: respiration area under curve with compound as sole nitrogen source, 24 h (OmniLog AUC (arbitrary units)); higher = more respiration / better utilisation as nitrogen source, active = 2000 or more). Details: plate: PM8.
Protocol: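 Biolog Phenotype MicroArray plates PM6-PM8: each di/tripeptide is the sole nitrogen source (IF-0 medium with succinate/ferric citrate and dye mix A). Tetrazolium reduction was read in the OmniLog every 15 min for 24 h at 37°C and summarised as area under the respiration curve (arbitrary units). The paper counts values below 2000 as no respiration and above 8000 as solid respiration. Replicate datasets are averaged.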

Row | Compound | respiration area under curve
1 | N[C@@H](Cc1ccc(O)cc1)C(=O)NCC(=O)NCC(=O)O | 11300 (active)
